Hits are enriched below; roughly 2.7% of the tested compounds scored in any of these assays.
Nrf2 activator – activators of Nrf2 (ARE) signaling; AREc32 ARE-luciferase reporter (MCF7-derived line), luminescence, 24 h; AID 624171; Potency, µM (titrated, usually from 46.1 µM), usual class: activators; 0.31% of 410,000 active; also: nearly all actives have a fitted effect of over 65% in size
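AREc32 cells carrying an ARE-driven firefly luciferase reporter were seeded at 1000 cells/well in OPTI-MEM with 5% FBS, then exposed to compound for 24 hr at 37 deg C. Luminescence was read with Steady-Glo after 30 min at RT.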
LDHA inh – inhibitors of human lactate dehydrogenase A; P00338; purified LDHA, NADH/diaphorase-resazurin fluorescence; hits give low values; activity change, % (values are at about 110 or 230 µM); 0.15% of 480,000 active; AID 1347041; in the data active = activity change below about -30%; inconclusive = mostly about -25% to -30%
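Resorufin fluorescence (ex540/em590), read at 0 and 20 min after diaphorase/resazurin addition, reports the NADH left after a 5 min room-temperature reaction of 2 nM human LDH5 with 0.06 mM NADH and 0.2 mM pyruvate.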
Nrf2 inh – inhibitors of Nrf2 signaling; A549 ARE-Fluc reporter, luciferase luminescence, 18-24 h; Potency, µM (titrated, usually from 46 µM), hits mostly inhibitors; 2.1% of 360,000 active; AID 504444; also: nearly all actives have a fitted effect of over 60% in size
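A549 ARE_Fluc cells (5000/well, 5% FBS OPTI-MEM) pre-incubated 2 h, then treated with compounds 18-24 h at 37C/5% CO2 in concentration-response. CellTiter-Fluor viability read first; BugLite luciferase luminescence after 15 min at room temperature gives Nrf2 activity.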
ALOX12 inh – blocks human arachidonate 12S-lipoxygenase; P18054; 1.1% of 580,000 active; AID 1671190; Potency, µM (doses to about 108 µM), most hits filed as inhibitors; purified 12hLO, xylenol orange hydroperoxide absorbance
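Purified human 12hLO (150 nM final) in 25 mM Hepes, 0.01% Triton X-100, pH 7.0 was preincubated 15 min at room temperature with compound. Then 40 uM arachidonic acid was added, 30 min. Hydroperoxide was read by Fe-XO absorbance ratio 573/405 nm.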
A549 viability – kills or reduces viability of A549 cells in Nrf2 counter-screen. 0.16% of 390,000 active. A549 ARE-Fluc cells, CellTiter-Fluor viability, 18-24 h. Potency, µM (doses to about 46 µM), actives largely listed as inhibitors. AID 504648
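A549 ARE-Fluc cells in 5% FBS OPTI-MEM, 5000 cells/well, rested 2 h then exposed to compounds in concentration-response for 18-24 h at 37 °C. Viability by CellTiter-Fluor fluorescence (Ex 405/Em 525) after 30 min; luciferase luminescence (BugLite, 15 min, RT) read afterwards.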
mIDH1 inhibitor – inhibitors of human mutant IDH1 R132H. IDH1-R132H enzyme, NADPH consumption, diaphorase/resazurin fluorescence. O75874. 0.093% of 390,000 active. Potency, µM (top dose mostly 76.6 µM), usual class: inhibitors; also: nearly all actives have a fitted effect of over 65% in size
Target sequence (O75874 whole entry R132H, stated change not applied): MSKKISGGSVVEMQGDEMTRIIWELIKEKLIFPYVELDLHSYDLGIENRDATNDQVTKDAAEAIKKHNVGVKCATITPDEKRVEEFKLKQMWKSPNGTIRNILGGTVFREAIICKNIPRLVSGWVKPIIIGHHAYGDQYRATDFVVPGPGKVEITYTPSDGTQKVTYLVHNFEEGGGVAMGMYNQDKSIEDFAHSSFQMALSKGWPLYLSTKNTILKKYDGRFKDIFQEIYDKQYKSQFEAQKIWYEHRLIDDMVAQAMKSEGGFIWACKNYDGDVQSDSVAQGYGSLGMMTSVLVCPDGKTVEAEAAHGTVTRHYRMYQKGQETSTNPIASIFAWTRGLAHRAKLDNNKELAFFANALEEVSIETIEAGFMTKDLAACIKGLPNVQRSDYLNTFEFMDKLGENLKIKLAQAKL
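IDH1-R132H (0.5 ug/mL dispensed) in pH 7.5 Tris buffer was preincubated 30 min with compound, then given a substrate mix of 0.016 mM NADPH and 2 mM alpha-KG for 80 min at room temperature; remaining NADPH was read by diaphorase/resazurin fluorescence.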
Large screens that a line does not name were inactive. Unless noted, calls follow the shape of the dose curve; as a rule, active = well fitted curve in the direction sought with a large enough effect; inconclusive = small, poorly fitted or top-dose-only effect, or another doubt; inactive = no such curve, though single readings can be large; an effect the other way counts as inactive or inconclusive.

O=C(c1cccc(Cl)c1)N1CCC(c2nn(-c3ccc(Cl)cc3)c(=O)[nH]2)CC1	ALOX12 inh 14µM (no result: Nrf2 activator, LDHA inh, Nrf2 inh, A549 viability, mIDH1 inhibitor)
O=C(NC1CC1)C(NCc1cccc(Cl)c1)c1ccc(F)cc1 (stereo not given)	ALOX12 inh inconclusive (no result: Nrf2 activator, Nrf2 inh, A549 viability, mIDH1 inhibitor)
[O-][n+]1onc2c1CCc1c-2nn(-c2ccccc2Cl)[n+]1[O-]	Nrf2 activator inconclusive, Nrf2 inh inconclusive
Cc1ccc(C(=O)N2CCC(c3nn(-c4ccc(F)cc4)c(=O)[nH]3)CC2)cc1	none (no result: Nrf2 activator, LDHA inh, Nrf2 inh, A549 viability, mIDH1 inhibitor)
O=C(CN1CCN(c2nc(C(F)(F)F)nc3ccccc23)CC1)NC1CC1	none (no result: Nrf2 activator, Nrf2 inh, A549 viability, mIDH1 inhibitor)
COc1cc(C#N)ccc1OCc1cc(C)cc(C)c1	none (no result: Nrf2 activator, Nrf2 inh, A549 viability, mIDH1 inhibitor)
CCN(CC)c1nc2ccccc2nc1C(C#N)S(=O)(=O)c1ccc(C)cc1 (stereo not given)	ALOX12 inh 14.1µM (no result: Nrf2 activator, Nrf2 inh, A549 viability, mIDH1 inhibitor)
O=C(O)CCNS(=O)(=O)c1ccc(Cl)c(Cl)c1	none (no result: Nrf2 activator, Nrf2 inh, A549 viability, mIDH1 inhibitor)
COC(=O)NNC(=S)Nc1cccc(C)c1	none (no result: Nrf2 activator, Nrf2 inh, A549 viability, mIDH1 inhibitor)
COc1cc(Cn2c(=O)oc3ccc(C)cc32)ccc1OCCC(C)C	Nrf2 inh 21µM
O=C(NC(=S)Nc1ccc(Cl)cc1)c1ccccc1	ALOX12 inh 44.7µM
Fc1ccc(CN2CCCN(c3nnnn3-c3ccccc3)CC2)cc1	none (no result: Nrf2 activator, Nrf2 inh, A549 viability, mIDH1 inhibitor)
CC1Cc2ccccc2N1C(=O)CSc1nc2cc(S(=O)(=O)N3CCCCC3)ccc2o1 (stereo not given)	none (no result: Nrf2 activator, Nrf2 inh, A549 viability, mIDH1 inhibitor)
Cc1cccc(-c2nc(C#N)c(N3CCOCC3)o2)c1	LDHA inh -31, ALOX12 inh inconclusive (no result: Nrf2 activator, Nrf2 inh, A549 viability, mIDH1 inhibitor)
O=C1c2c(O)ccc(O)c2C(=O)c2c(NCCNCCO)ccc(NCCNCCO)c21	Nrf2 inh inconclusive, A549 viability 13µM
Cc1ccc(NC(NC(=O)c2ccccc2)C(Cl)Cl)cc1 (stereo not given)	none (no result: Nrf2 activator, Nrf2 inh, A549 viability, mIDH1 inhibitor)
CCC1=C[C@@H]2CN(C1)Cc1c([nH]c3ccccc13)[C@@](C(=O)OC)(c1cc3c(cc1OC)N(C)[C@@H]1[C@@](O)(C(=O)OC)[C@H](OC(C)=O)[C@]4(CC)C=CCN5CC[C@]31[C@@H]54)C2	ALOX12 inh 4.3µM (no result: Nrf2 activator, LDHA inh, Nrf2 inh, A549 viability, mIDH1 inhibitor)
O=C(COc1ccc2c(c1)CCC2)Nc1ccc(Cl)c([N+](=O)[O-])c1	none (no result: Nrf2 activator, Nrf2 inh, A549 viability, mIDH1 inhibitor)
CC1=NOC(=O)/C1=C\c1ccc(-c2ccc(Cl)c(C(=O)O)c2)o1	ALOX12 inh inconclusive
CCCCN=Cc1c(C)[nH]n(-c2ccccc2)c1=S	ALOX12 inh 22.4µM
C#CCOCCOCCOCCNc1nc(N2CCN(C(=O)Cn3cc(CC(C)O)nn3)CC2)nc(N2CCN(C(=O)[C@H](CCCCN)n3cc(CCC(=O)O)nn3)CC2)n1 (stereo not given in full)	ALOX12 inh 16µM
COc1ccc2oc(=O)c(/C(C)=N/Nc3ccccc3)cc2c1	ALOX12 inh 32µM
COc1ccc(NC(=O)C(C)Sc2cc(-c3ccccc3)nc(C)n2)cc1Cl (stereo not given)	Nrf2 inh 20.6µM, A549 viability inconclusive
Cc1ccc(-c2nc3ccccc3s2)cc1	none (no result: Nrf2 activator, Nrf2 inh, A549 viability, mIDH1 inhibitor)
O=C(CSc1ncc(C(F)(F)F)cc1Cl)N1CCN(S(=O)(=O)c2ccc(Cl)cc2)CC1	Nrf2 inh inconclusive
Cn1c(NCc2ccccc2)nc2c1c(=O)n(Cc1ccc(Br)cc1)c(=O)n2C	Nrf2 inh 15µM
O=C(Nc1ccc(Cl)cc1)Nc1ccccn1	Nrf2 activator 10µM, Nrf2 inh inconclusive
CC(=O)Nc1ccc(Nc2nc(-c3cc4ccccc4oc3=O)cs2)cc1	ALOX12 inh inconclusive
COCCCn1c(N)c(-c2nc3ccccc3n2C)c2nc3ccccc3nc21	Nrf2 inh 21µM
C#CCOCCOCCOCCNc1nc(N2CCN(C(=O)[C@H]([C@@H](C)CC)n3cc(CCC(=O)O)nn3)CC2)nc(N2CCN(C(=O)[C@H](C)n3cc(CCCN=C(N)N)nn3)CC2)n1	none
COC(=O)c1sccc1NC(=O)c1ccccc1	Nrf2 activator 7.08µM, Nrf2 inh inconclusive
COc1ccc(N(CC(C)C)S(=O)(=O)c2nnc(NC(=O)c3cccs3)s2)cc1	Nrf2 inh 21µM, ALOX12 inh inconclusive
Cc1ccc(S(=O)(=O)N2CCN(CCS(=O)(=O)CCC(N)=O)CC2)cc1	none (no result: Nrf2 activator, Nrf2 inh, A549 viability, mIDH1 inhibitor)
CC(OC(=O)c1ccc(-n2cnnn2)cc1)C(=O)N1CCc2ccccc21 (stereo not given)	none (no result: Nrf2 activator, Nrf2 inh, A549 viability, mIDH1 inhibitor)
CCOC(=O)/C(=N\Nc1ccc(Cl)cc1)c1csc(Nc2ccccc2)n1	Nrf2 inh 16µM, ALOX12 inh inconclusive, A549 viability inconclusive
